From PubChem BioAssay (Tox21)
Results filed as inconclusive are left out. Where a call stands in place of a potency, no number is given. The source made the active and inactive calls. Calls follow the shape of the full dose curve.

assay: qHTS assay to identify small molecule antagonists of the estrogen receptor alpha (ER-alpha) signaling pathway using the BG1 cell line (AID 743080); details: BG1Luc4E2 ERE-luciferase antagonist mode, luminescence; series mostly up to 70.3 µM;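 also: BG1 cells stimulated with 17beta-estradiol alongside compound; nearly all actives have a fitted effect of over 25% in size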
In short: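 After 5 days in phenol-red-free 10% charcoal-stripped FBS medium, BG1-Luc-4E2 cells were seeded, left 24 h at 37 C, co-treated with compounds and 17beta-estradiol for 21.5 h, then assayed for viability and luciferase.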

SMILES | Potency
CO[C@@]1(NC(=O)CSC[C@@H](N)C(=O)O)C(=O)N2C(C(=O)O)=C(CSc3nnnn3C)CS[C@@H]21 | inactive
CCCCN1C=CN(C)C1 | inactive
COc1ccnc(CS(=O)c2nc3cc(OC(F)F)ccc3[nH]2)c1OC (centres undefined) | inactive
CN(C)CCCN(C)CCCN(C)C | inactive
CCCCS(=O)(=O)N[C@@H](Cc1ccc(OCCCCC2CCNCC2)cc1)C(=O)O | inactive
O=C(O)CNC(=O)c1ccc(CO)o1 | inactive
CC(C)(CCC(=O)O)C(=O)O | inactive
CC(=O)c1ccccc1[N+](=O)[O-] | inactive
C1CCC2(CCCCO2)OC1 | inactive
Cc1ccnc(NS(=O)(=O)c2ccc(N)cc2)n1 | inactive
c1ccc(Cc2ccccc2)cc1 | inactive
CC1=NS(=O)(=O)c2cc(Cl)ccc2N1 | inactive
Cc1ccc(C(=O)c2ccc(CC(=O)O)n2C)cc1 | inactive
Cc1cccc(C)c1NC(=O)CC12CCCN1CCC2 | inactive
